# According to article PMC11062922 (Nature Chemical Biology, 2023):
# What was measured:
# Set-up in all cases: species or system human, MV4-11 + K-562 + COLO205 + SK-N-BE2 + OVCAR-8
# CDC7 = details: read-out: apparent Kd; compound concentrations:100 nM and 1000 nM (sheet 'Samples'); n = 1
# PIK3CD = details: read-out: apparent Kd; compound concentrations:100 nM and 1000 nM (sheet 'Samples'); n = 1
# TGFBR1 = details: read-out: apparent Kd; compound concentrations:100 nM and 1000 nM (sheet 'Samples'); n = 1
# CDK10 = details: read-out: apparent Kd; compound concentrations: 100 nM and 1000 nM (sheet 'Samples'), CATDS: 0.11960358808183499; n = 1
# GSK3A = details: read-out: apparent Kd; compound concentrations: 100 nM and 1000 nM (sheet 'Samples'), CATDS: 0.212149107920546; n = 1
# GSK3B = details: read-out: apparent Kd; compound concentrations: 100 nM and 1000 nM (sheet 'Samples'), CATDS: 0.208029225896153; n = 1
# HSPE1 = details: read-out: apparent Kd; compound concentrations: 100 nM and 1000 nM (sheet 'Samples'), CATDS: 0.54374623342004202; n = 1
# ICK = details: read-out: apparent Kd; compound concentrations: 100 nM and 1000 nM (sheet 'Samples'), CATDS: 0.128713258557627; n = 1
# PKM = details: read-out: apparent Kd; compound concentrations: 100 nM and 1000 nM (sheet 'Samples'), CATDS: 0.11750793600078301; n = 1
# CDK4 = details: read-out: apparent Kd; compound concentrations: 100 nM and 1000 nM (sheet 'Samples'), CATDS: 0.32683838675566101; n = 1
# MAP2K2 = details: read-out: apparent Kd; compound concentrations: 100 nM and 1000 nM (sheet 'Samples'), CATDS: 0.35471612701675298; n = 1
# PDGFRB = details: read-out: apparent Kd; compound concentrations: 100 nM and 1000 nM (sheet 'Samples'), CATDS: 0.32038670462926999; n = 1
compound,measurement,setting,value
c1ccc(-c2cc(-c3c[nH]nc3-c3ccccn3)ccn2)cc1 [GW576604X],potency estimated from few doses,CDC7,1.87 µM
same,potency estimated from few doses,PIK3CD,0.128 µM
same,potency estimated from few doses,TGFBR1,0.629 µM
Cn1cc(C2=C(c3cccnc3)C(=O)NC2=O)c2ccccc21 [RO0317886-000],potency estimated from few doses,CDK10,1.08 µM
same,potency estimated from few doses,GSK3A,0.213 µM
same,potency estimated from few doses,GSK3B,0.222 µM
same,potency estimated from few doses,HSPE1,0.0393 µM
same,potency estimated from few doses,ICK,0.825 µM
same,potency estimated from few doses,PKM,1.16 µM
COc1cc2ncn(-c3cc(OCc4ccccc4C(F)(F)F)c(C(=O)N(C)C)s3)c2cc1OC [GSK1030062A],potency estimated from few doses,CDK4,2.02 µM
same,potency estimated from few doses,MAP2K2,1.72 µM
same,potency estimated from few doses,PDGFRB,2.11 µM
